# PostGolgi yeast – growth inhibition of a yeast mutant, post-Golgi transport screen; post-Golgi transport phenotypic cell assay; inhibition, % at 10 µM; 98,000 compounds, 0.9% hits; AID 739;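 note: yeast cells grown in 1536-well plates; yeast grown about 18 h at 30C before absorbance read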
# PostGolgi ctrl – growth of the yeast control strain, post-Golgi counter-screen; efflux-deficient yeast background strain, growth absorbance A615, 16 h; inhibition, % at 10 µM; 98,000 compounds, 5% hits
# Cav32 inh – inhibitors of human Cav3.2 T-type calcium channel; Cav3.2-expressing cells, Fluo-4 calcium fluorescence FDSS; active compounds read low; B-score at 10 µM; 100,000 compounds, 4% hits;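 active = single-dose well whose peak fluorescence ratio is a statistical outlier from its plate by either plate-standardised score or position-corrected B-score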
# hDAT+cocaine – human DAT dopamine uptake with cocaine, either direction; Q01959; B-score at 10 µM; 110,000 compounds, 1.3% hits; LLC-PK1 hDAT cells, [14C]-dopamine uptake with cocaine IC80; actives deviate in either direction;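 active = Z score or B-score, a plate-position-corrected score, falls beyond the plate's 99.7% confidence bounds, in either direction; inactive = both scores lie inside the 99.7% bounds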;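 note: scored against the spread of the other compound wells on the same plate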
# Target sequence (Q01959 whole entry, looked up): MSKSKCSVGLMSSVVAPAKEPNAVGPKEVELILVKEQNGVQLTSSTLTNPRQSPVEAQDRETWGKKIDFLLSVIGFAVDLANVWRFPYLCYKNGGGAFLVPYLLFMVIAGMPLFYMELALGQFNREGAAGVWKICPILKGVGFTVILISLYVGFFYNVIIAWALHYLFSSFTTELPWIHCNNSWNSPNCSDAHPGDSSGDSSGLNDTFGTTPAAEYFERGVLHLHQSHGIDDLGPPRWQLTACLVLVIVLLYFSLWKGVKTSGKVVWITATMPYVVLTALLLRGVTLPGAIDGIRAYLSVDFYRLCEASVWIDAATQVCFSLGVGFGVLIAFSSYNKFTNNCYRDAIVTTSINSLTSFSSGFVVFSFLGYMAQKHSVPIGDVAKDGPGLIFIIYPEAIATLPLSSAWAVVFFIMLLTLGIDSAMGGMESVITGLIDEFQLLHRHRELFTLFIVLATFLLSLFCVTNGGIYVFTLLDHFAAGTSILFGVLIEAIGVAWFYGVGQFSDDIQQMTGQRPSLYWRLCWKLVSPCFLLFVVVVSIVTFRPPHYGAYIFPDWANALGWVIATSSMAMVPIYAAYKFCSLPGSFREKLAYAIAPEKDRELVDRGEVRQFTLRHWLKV
# D1 allo mod – D1 dopamine receptor (human) allosteric modulation. 58,000 compounds, 5.9% hits. HEK293 D1, CRE-luciferase, dopamine EC30 potentiation; actives deviate in either direction. B-score at 10 µM. P21728. AID 641;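 active = luminescence count or its row- and column-corrected plate score outside the 99.7% band of the plate's sample wells, on either side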
# PLAP act – activators of human placental alkaline phosphatase. 96,000 compounds, 1.2% hits. purified PLAP enzyme, luminescent substrate read-out; active compounds read high. P05187. AID 696. activation fold at 20 µM; in the data active = activation fold above about 2
# The depositor's hits bear a star; nt = no result shown. The list is not random: actives were taken first. Their share in the collection is about 12%. Cut-off read from the data, not from the text of the source, unless noted: active = inhibition above about 30%; inactive = the rest.
SMILES,PostGolgi yeast,PostGolgi ctrl,Cav32 inh,hDAT+cocaine,D1 allo mod,PLAP act
O=C(O)Cc1ccc(C(=O)c2ccccc2F)s1,1,3,-0.66,0.34,nt,0.9
CCCCn1c2nc3ccccc3nc2c2c(=N)oc(C)nc21,nt,nt,nt,nt,6.6*,1.8
CCN(C(=O)CCc1nc(-c2ccc(OC)cc2)no1)c1cc(OC)ccc1OC,3,8,-6.5*,0.27,-0.65,2*
CN(C)CC(=O)Nc1cc(C(F)(F)F)ccc1Cl,38*,8,0.7,-0.46,-0.6,1
FC(F)(F)c1cc(-c2ccc(Cl)cc2)nc(NCc2cccnc2)n1,6,8,0.71,-0.065,nt,0.8
O=C(O)[C@H](CO)Nc1ncnc2sc3c(c12)CCC3,3,1,nt,nt,nt,0.8
CCOC(=O)C1=C(CSc2nc3ccccc3s2)NC(=O)NC1c1cc(C)ccc1C (stereo not drawn),12,37*,-2.1,-0.032,nt,1
CCCc1cc(O)c2c(C)cc(=O)oc2c1,nt,nt,-0.85,-0.014,nt,nt
CCN(CC(=O)NCCc1ccc(S(N)(=O)=O)cc1)Cc1nc2ccccc2c(=O)[nH]1,-4,3,0.64,-0.031,nt,nt
O=C(C1=COCCO1)N1CCN(C(c2ccccc2)c2ccccc2)CC1,-6,4,-0.87,-0.058,0.65,1.5
Clc1cc(Cl)c(OCc2nc(-c3ccccn3)no2)cc1Cl,3,13,-0.014,-0.49,-1.1,0.8
Cc1nc(CS(=O)(=O)c2ccccc2)cc(Sc2ccccc2Cl)n1,24,2,nt,0.32,nt,1
Cc1nn(-c2ccccc2)c2sc(C(=O)OC3CCOC3=O)cc12 (stereo not drawn),-2,-2,nt,nt,0.92,1.4
COC(=O)c1sccc1NC(=O)CSc1ccccc1NS(=O)(=O)c1ccc(Br)cc1,-20,32*,-3,0.76,nt,1.5
Cc1nnsc1C(=O)NC1CCCCC1,-11,17,0.88,-0.67,nt,1
c1ccc(-c2cn3nc(-c4ccccc4)sc3n2)cc1,nt,nt,nt,nt,-8.2*,nt
O=C(OCc1cccs1)c1ccccc1NS(=O)(=O)c1ccc2c(c1)OCCO2,-8,27,-4.8*,0.92,2.4,0.9
Cc1cccc(OCCCC(=O)N2CCCc3ccccc32)c1C,-1,27,-3,0.26,nt,1.2
CCCCN(CC)Cc1ccc(CNC(=O)Nc2ccc(OCC)cc2)o1,5,2,-1.6,-4.1*,nt,1.1
CSC(=NC#N)N1CCN(c2ccc(Cl)cc2)CC1,-3,19,-0.39,2.3,nt,0.7
O=C(Nc1ccc2snnc2c1)N1CCN(c2ccccc2)CC1,nt,nt,-0.38,2.5,-1.3,0.9
N#CC1=C(SCC(=O)NC23CC4CC(CC(C4)C2)C3)NC(=O)C(C#N)C12CCCCC2 (stereo not drawn),-5,6,-3.2*,-0.83,-0.44,nt
CC(C)(C)[C@H]1C=C(C(=O)N2CCN(Cc3ccc4c(c3)OCO4)CC2)O[C@@H](OCc2ccc(CO)cc2)C1,nt,nt,-2.6,1.1,nt,nt
COC(=O)c1c(NC(=O)C2CCCO2)sc2c1CCC2 (stereo not drawn),0,11,-0.59,1.1,nt,1.5
COc1cccc(CNc2ccc(N3CCC(C)CC3)cc2)c1OC,nt,nt,-7.7*,0.16,nt,nt
SMILES,PostGolgi yeast,PostGolgi ctrl,Cav32 inh,hDAT+cocaine,D1 allo mod,PLAP act
CC1CCC(NC(=O)c2ccc3c(c2)S(=O)(=O)c2ccccc2C3=O)CC1 (stereo not drawn),nt,nt,0.34,0.79,nt,nt
O=C1NC2(CCc3ccccc32)C(=O)N1CCOc1ccc(Cl)cc1 (stereo not drawn),3,20,-4.8*,1.6,nt,1.1
CCCCCCCCCCCC(=O)c1c(O)cccc1O,nt,nt,0.23,1.2,nt,nt
CCN(CC)C(c1ccc(F)cc1)c1nnnn1C1CCCCC1 (stereo not drawn),5,9,-5*,-1.1,-1.3,0.9
Cc1ccccc1-n1nc(C)c2cc(C(=O)N3CCN(S(=O)(=O)c4ccc(Cl)cc4)CC3)sc21,-1,23,-2.8,-0.8,nt,1.2
COc1ccc(CC(=O)Nc2cccc(-c3nnc(-c4cccc(C)c4)o3)c2)cc1OC,3,13,-5.5,3.1*,-2.7*,0.9
Cc1c(NC(=O)c2ccc(N3CCCC3)c([N+](=O)[O-])c2)cccc1-c1nc2ccccc2s1,-2,-4,-4.6*,0.47,nt,1.2
N#Cc1c(-c2ccccc2)c(-c2ccccc2)nn(CC(=O)NNC(=O)Nc2ccc(Cl)c(Cl)c2)c1=O,-16,-1,-6.5*,1.3,nt,1.5
Cc1cccc(NC(=O)c2cc(NC(=O)C3CC=CCC3C(=O)O)ccc2N2CCOCC2)c1 (stereo not drawn),1,14,0.13,0.0031,0.87,1.5
